Screening results: PubChem BioAssay, National Center for Advancing Translational Sciences (NCATS)
VP16 counter: Gal4-VP16 reporter inhibition counter-screen | Drosophila S2 Gal4-VP16 UAS-luciferase, luminescence, 20 h | Potency, µM (top dose mostly 53.6 µM), for inactives: at the highest dose activity, negative = inhibition, most hits filed as inhibitors | 3.5% of 310,000 active;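 also: Gal4-VP16 expression switched on by copper sulfate through the metallothionein promoter; % is scaled to controls: 0 for no effect and ±100 for the full control effect; nearly all actives have a fitted effect of over 50% in size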
S2 tox: reduces viability in counter-screen for ATXN expression inhibitors; Potency, µM (highest dose often 56.7 µM), usual class: cytotoxic; S2 cells (HEK-293 line with an ATXN2-luciferase reporter) viability, CellTiter-Fluor protease fluorescence, 24 h; 0.49% of 400,000 active; also: nearly all actives have a fitted effect of over 40% in size
TGFb inhibitor: TGF-b pathway inhibition; 1.2% of 410,000 active; Potency, µM (highest dose often 46.1 µM), for the others: at the highest dose activity, negative = inhibition, hits mostly inhibitors; AID 588855; HepG2 CAGA-GFP TGF-b/SMAD3 reporter, GFP fluorescence, 18 h; TGF-beta stimulated, 500 pg/mL final; also: % is scaled to controls: 0 for no effect and ±100 for the full control effect; nearly all actives have a fitted effect of over 65% in size
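Per well, imaged GFP fluorescence of HEPG2 CAGA-GFP cells gives the signal; cells get compound, then TGF-beta (500 pg/mL final), 18 h at 37 degrees C; %Activity versus -TGF-beta and +DMSO controls.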
RORgamma inh: inhibitors of mouse ROR gamma transcriptional activity | P51450 | Drosophila S2 Gal4-RORgamma UAS-luciferase reporter, 20 h | Potency, µM (titrated, usually from 53.6 µM), inactives show top-dose activity change, negative = inhibition, hits mostly inhibitors | 5.4% of 310,000 active | AID 2551; also: % is scaled to controls: 0 for no effect and ±100 for the full control effect; nearly all actives have a fitted effect of over 60% in size
Target sequence (P51450 whole entry, looked up, the tested form may be a part): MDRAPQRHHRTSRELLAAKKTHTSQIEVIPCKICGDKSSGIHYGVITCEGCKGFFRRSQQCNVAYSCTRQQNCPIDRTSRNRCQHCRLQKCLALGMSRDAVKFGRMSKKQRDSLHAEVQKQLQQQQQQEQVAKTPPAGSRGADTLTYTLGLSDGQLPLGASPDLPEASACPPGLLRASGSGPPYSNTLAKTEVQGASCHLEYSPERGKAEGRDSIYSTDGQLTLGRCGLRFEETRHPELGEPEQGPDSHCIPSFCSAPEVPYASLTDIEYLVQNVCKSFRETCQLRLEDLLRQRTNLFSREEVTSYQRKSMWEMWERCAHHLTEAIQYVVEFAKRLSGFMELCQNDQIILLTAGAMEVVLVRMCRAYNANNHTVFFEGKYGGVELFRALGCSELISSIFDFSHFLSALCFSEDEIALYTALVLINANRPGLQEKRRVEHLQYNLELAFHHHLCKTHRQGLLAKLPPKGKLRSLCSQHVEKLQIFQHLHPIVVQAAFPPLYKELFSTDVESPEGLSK
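Schneider cells (Drosophila), stable Gal4 DBD–ROR gamma + UAS-luc; 1 hr cmpd preincubation; Cu2+ induction 700 uM final; 20 hr ambient; luminescence.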
HepG2 viability: counter-screen for TGF-b inhibitors: cytotoxicity in HepG2 cells; HepG2 CAGA-GFP viability, ATP luminescence, 18 h; 0.76% of 410,000 active; Potency, µM (doses to about 46.1 µM), for the others: at the highest dose activity change, negative = cytotoxicity, actives largely listed as cytotoxic; AID 588856
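HepG2 CAGA-GFP cells (1000/well, DMEM with 1% FBS) received compound, then TGF-beta at 500 pg/mL final, and were incubated 18 hours at 37 degrees C. Viability was read by CellTiter-Glo luminescence. Media-only wells were set as complete cell-killing and DMSO as no toxicity.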
ATXN2 expr inh: inhibitors of ATXN2 expression; HEK-293 ATXN2-luciferase reporter, luminescence, 24 h; Potency, µM (series often up to 57 µM), for inactives: at the top dose activity change, negative = inhibition, actives largely listed as inhibitors; 0.72% of 360,000 active; AID 1745845; also: % is scaled to controls: 0 for no effect and ±100 for the full control effect; nearly all actives have a fitted effect of over 55% in size
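qHTS (up to 57 uM final) was run with 24 h compound exposure of reporter cells at 37 °C. Each well was multiplexed: SteadyGlo luminescence measured ATXN2-luciferase expression after a fluorogenic Gly-Phe-AFC viability readout (25 uM final).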
* = called active by the depositor; i = inactive; ? = inconclusive; / = no result given; [ ] = another dose, or the depositor's remark. Shown are actives, neighbours in structure and some others; about 6.3% of the full set was active somewhere. Calls follow the shape of the dose curve; as a rule, active = well fitted curve in the direction sought with a large enough effect; inconclusive = small, poorly fitted or top-dose-only effect, or another doubt; inactive = no such curve, though single readings can be large; an effect the other way counts as inactive or inconclusive. Potency is read from the fitted curve at half-maximal effect.

SMILES	VP16 counter	S2 tox	TGFb inhibitor	RORgamma inh	HepG2 viability	ATXN2 expr inh
Cn1c(/C(C#N)=C(\O)c2ccc(S(=O)(=O)N3CCCCC3)cc2)nc2ccccc21	10µM*	i	-21%	4.5µM*	-30%	-11%
CCn1c(O)c(/C=C2\C=NN=C2c2ccc(C)cc2)sc1=S	5%	i	-8%	12%	-6%	3%
Nc1nc2c(c(=O)[nH]1)N(C=O)C(CNc1ccc(C(=O)NC(CCC(=O)O)C(=O)O)cc1)CN2 (configuration not stated)	4%	/	/	13%	/	/
C=C(NNC(C)=O)c1ccc(O)cc1	/	/	5%	/	-5%	/
Cc1ccc(Cn2ccc(=O)c(Cc3c(Cl)cccc3Cl)c2C)cc1	-14%	i	-27%	28%	-18%	0%
CSc1cccc(NC(=S)N(CCCN2CCCC(C)C2)Cc2cccs2)c1 (configuration not stated)	27%[10 µM]	?	?	11µM*	-27%	-2%[11.3 µM]
O=C1CSC(=S)N1N=Cc1c(O)ccc2ccccc12	/	i	?	/	-14%	-12%
CN(C)c1ccc(C(I)C(I)c2ccnc3ccccc23)cc1 (configuration not stated)	/	/	1%	/	-56%	/
CC1(C)C(=O)Nc2ccccc2N1C(=O)Cn1ncc(Cl)c(Cl)c1=O	?	20µM*	-10%	?	-22%	/
Cc1ccc(-n2c(CSc3nc(C)cc(C)n3)n[nH]c2=S)cc1	-13%	?	-7%	14µM*	0%	0%
CCOc1cc(/C=N/NC(=O)CN2CCOCC2)ccc1OCc1ccc(Cl)cc1	-2%[0.365 µM]	i	-6%	-8%	-31%	-8%
O=C(OCC(=O)N1CCOCC1)c1cncc(Br)c1	/	i	-2%	/	0%	/
Cc1ccc(CNc2ccc3c(c2)ncn3C(C)C)cc1	-7%	?	-25%	5µM*	-32%	/
CCCCCCn1c(=O)n2n(c1=O)[C@@H]1CN(S(=O)(=O)c3ccc(C)cc3)C[C@]1(O)[C@@H](OC(=O)NCC1CCCCC1)C2	/	/	?	/	-118%	?
COc1ccccc1C(=O)NCC(=O)NC(C)CCc1ccccc1 (configuration not stated)	14µM*	i	2%	6.3µM*	13%	0%
COc1cc(CCCN2C(=S)NC[C@@H]2c2ccccc2)cc(OC)c1OC	?	i	-19%	10µM*	0%	-4%
CC1=Nc2cc(C(=O)NCc3ccccc3Cl)ccc2Sc2c(C)ccc(C)c21	/	?	?	/	5%	8%
O=C(CN1C(=O)c2ccccc2S1(=O)=O)c1ccccc1	14µM*	i	0%	8.9µM*	6%	14µM*
COc1ccc(-c2cc3nc(C)cc(N4CCN(C(=O)c5ccoc5)CC4)n3n2)cc1	/	i	17%	/	-10%	-17%
O=C(NN=C1CCC(c2ccccc2)CC1)c1cc2c(s1)CCCC2 (configuration not stated)	-1%	i	-1%	-12%	-3%	7%
Cc1csc(NC(=O)c2ccc(N3CCCC3=O)cc2)n1	?	i	1%	2.5µM*	-38%	/
COc1cc(OC)c(/C=N/n2c(C3CCCCC3)n[nH]c2=S)c(OC)c1	-2%	i	-13%	-35%	-14%	-3%
O=C(Nc1ccc2c(c1)CCC2)c1cc(S(=O)(=O)Nc2ccc(F)cc2)c(Cl)cc1Cl	6.3µM*	?	?	?	0%	-1%
CC(=O)Oc1ccc(NC(=O)Cc2ccccc2)c(C(=O)O)c1	3%	i	13%	-2%	5%	3%
O=C1Cc2cc(CCN3CCN(c4nsc5ccccc45)CC3)c(Cl)cc2N1	5%	35µM*	/	?	/	?
SMILES	VP16 counter	S2 tox	TGFb inhibitor	RORgamma inh	HepG2 viability	ATXN2 expr inh
COc1cc(NS(=O)(=O)c2ccc([N+](=O)[O-])cc2)c2ncccc2c1	0.89µM*	/	/	0.89µM*	/	/
Cc1ccccc1OCCCCc1c(C)n[nH]c1C	13µM*	i	-20%	?	-38%	-26%
COc1ccc(C2C(=O)N(C3CCC(C)CC3)CC(=O)N2C2CCCC2)cc1OC (configuration not stated)	/	/	11%	/	1%	/
CC1(C)Cc2ccccc2-c2n[nH]c(=S)n21	0.89µM*	i	7%	2.8µM*	-13%	3%
CCc1ccccc1NC(=O)CSc1nc2c(c(=O)[nH]1)CN(Cc1ccccc1OC)CC2	/	i	1%	/	-3%	8%
CC(=O)Nc1nonc1NC(=O)CSc1nc2ccccc2o1	4µM*	i	0%	0.79µM*	2%	-1%
COc1ccc(CNC(=O)c2ccc(C)cc2)cc1	-4%	/	-1%	25%	-4%	/
Clc1cccc(CSc2ncn(-c3ccccc3)n2)c1	29%	i	6%	23%	2%	31%
CCC(NC(=S)NCc1ccc(F)cc1)c1ccccc1 (configuration not stated)	3.2µM*	i	-26%	3.5µM*	-33%	?
CCN(CC)C(=O)CSc1nnc(-c2cc(-c3ccc(Cl)cc3)nc3ccccc23)o1	0%	i	-2%	7%	1%	-27%
CN(C)c1ccc(/C=N/NC(N)=S)cc1[N+](=O)[O-]	?	i	0%	18µM*	-7%	5%
